Measurements taken from PubChem BioAssay AID1851 (National Center for Advancing Translational Sciences (NCATS), 2009).
Several values for one entry are separate records, joined by “and”; a condition that tells them apart may be missing. Identical values can stand only once. About 5,700 (36%) of roughly 16,000 compounds were called active. Another 24% or so got no clear call; they are omitted. Calls come from the whole dose curve; as a rule, active = well fitted curve in the direction sought with a large enough effect; inconclusive = small, poorly fitted or top-dose-only effect, or effect the other way; inactive = no such curve, though single readings can be large or run the other way. This is one part of the list. A structure can be active in one record and inactive in another.

Molecular target: Cytochrome P450 1A2 (Homo sapiens) (UniProt P05177)
Sequence (P05177 whole entry, looked up): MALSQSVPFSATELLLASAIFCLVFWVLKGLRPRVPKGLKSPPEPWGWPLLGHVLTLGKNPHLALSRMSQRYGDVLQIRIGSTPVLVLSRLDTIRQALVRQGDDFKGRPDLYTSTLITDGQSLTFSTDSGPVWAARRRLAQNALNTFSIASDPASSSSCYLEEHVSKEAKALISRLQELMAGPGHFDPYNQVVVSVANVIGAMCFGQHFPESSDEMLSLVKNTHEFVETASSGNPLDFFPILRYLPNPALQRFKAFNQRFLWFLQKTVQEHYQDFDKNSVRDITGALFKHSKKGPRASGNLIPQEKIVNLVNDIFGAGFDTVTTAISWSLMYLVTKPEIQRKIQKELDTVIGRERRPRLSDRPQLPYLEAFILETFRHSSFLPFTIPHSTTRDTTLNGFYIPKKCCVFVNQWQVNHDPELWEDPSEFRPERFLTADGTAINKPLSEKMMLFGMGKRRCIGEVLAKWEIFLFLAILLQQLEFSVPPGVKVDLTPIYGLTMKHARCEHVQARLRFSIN
Test: Cytochrome panel assay with activity outcomes
Settings: recombinant CYP, pro-luciferin dealkylation, luminescence, p450-cyp1a2; series mostly up to 57.1 µM; activity, negative = inhibition: at the top concentration
% is set by controls: 0 for no effect and ±100 for the full control effect.

activity, negative = inhibition, inactive:
CC1(C)N=C(N)N=C(N)N1CCCCc1ccccc1 -4.32% [at 2.29 µM], COc1ccc(NC(=O)c2ccc(C(=O)c3cc(OC)ccc3OC)cc2)cc1 -14.8%, C#CC[N+](CC)(CC)CC#Cc1cccc(Cl)c1 -7.67%, COc1ccc(COC(=O)N/N=C2/C[C@@H](O)[C@@H](O)[C@@H]3[C@H]4C(=O)N(c5ccc(F)cc5F)C(=O)[C@@H]4CC[C@@H]23)cc1 -3.56% [at 11.4 µM], CC(C)CN1CCCC2(CCN(C(=O)c3cccc(F)c3)CC2)C1 7.46%, Cc1ccc(C)c(-c2nn(-c3cc(N4CCN(CCO)CC4)ccc3[N+](=O)[O-])c(=O)c3ccccc23)c1 -5.68%, COc1ccc(CC(=O)O/N=C(\N)Cc2ccc(OC)cc2)cc1 -29.9%, Cc1ccc(CNC(=O)C2CCC(=O)N2C2CCCCC2)cc1 (configuration not stated) -38%, C[C@@H]1CCC[C@H](C)N1 0.154% [at 25.6 µM], CCc1ccc(OCC(=O)Nc2ccc(-c3nc4ccccc4o3)c(O)c2)cc1 8.68%, COc1ccc(NC(=O)CC2C(=O)N(c3cccc(OC)c3)C(=O)N2C2CCCCC2)cc1 (configuration not stated) -27.4%, O=Nc1ccc(NOC(=O)c2ccc(Br)cc2)cc1 -15.1%, Cc1ccc(C2C(C(=O)c3ccco3)=C(O)C(=O)N2c2nnc(C)s2)cc1 (configuration not stated) 3.47%, Cc1nc2nc(C)c(CCC(=O)NCCCN3CCN(c4cccc(Cl)c4)CC3)c(C)n2n1 -27.2%, CCc1sc(N(C(=O)Cc2ccccc2)c2cccc(F)c2)nc1-c1ccc(C)cc1 -5.51%, O=C(CSc1ccccc1)Nc1ccc(N2CCN(c3ccccc3)CC2)c(F)c1 11.6%, COc1cc(C)ccc1OCCOc1cc(C)ccc1Cl -29.1%, Cc1cc(=O)oc(C)c1C(=O)N1CCCCC1 2.37%, Cc1ccc(S(=O)(=O)NC(=O)c2cccn2C)cc1 -17.6%, Cn1c(=O)c2[nH]c([C@@H]3CC(=O)C[C@H](c4nc5c([nH]4)c(=O)n(C)c(=O)n5C)N3)nc2n(C)c1=O -18.2% [at 2.29 µM], O=C1C2=CC[C@H]3C(=O)N(c4cccc(Oc5ccccc5)c4)C(=O)[C@@H]3[C@@H]2[C@H](O)[C@@H]2O[C@H]12 -1.58% [at 11.4 µM], Cc1n[nH]c(=O)[nH]c1=O -6.49% [at 25.6 µM], CC(=O)N1CCc2cc(Br)cc(S(=O)(=O)N3CCN(C(=O)c4ccco4)CC3)c21 0.342%, COc1ccc(-c2cc([C@H](O)[C@@H]3CCCCN3)c3ccccc3n2)cc1 -11% [at 2.29 µM], CCCCCCCOC1(c2ccccc2)OC(=O)c2ccccc21 (configuration not stated) -19.2%, Cc1ccc(OCCCn2c(=O)sc3ccccc32)cc1 -65.4%, CC(NC(=O)Cn1cnc([N+](=O)[O-])n1)c1ccccc1 (configuration not stated) 3.46%, COc1ccc(-c2nc(NC(=O)c3ccccc3)sc2-c2ccc([N+](=O)[O-])cc2)cc1 -4.3%, COc1ccc(NS(=O)(=O)c2cc(-c3nnnn3C)ccc2OC)cc1 -12%, CCc1ccc(C(=O)COC(=O)C(Cc2ccccc2)NC(=O)C2CCC(C)CC2)cc1 (configuration not stated) -7.88%, CC(CCC(=O)O)(c1cc(Br)c(O)c(Br)c1)c1cc(Br)c(O)c(Br)c1 -17.9% [at 2.29 µM], CCN(CC)c1ccc(NC(=O)CSc2nnc3nc(C)cc(C)n23)cc1 1.82%, Cc1ccc(-n2c(C)cc(C(=O)CSc3n[nH]c(N)n3)c2C)cc1 -12.6%, COc1cccc(/C(O)=C2/C(=O)C(=O)N(c3ccccn3)C2c2ccc(OC)c(OC)c2)c1 (configuration not stated) 12%, CC(C)C12CN3CC(C(C)C)(CN(C1)C3c1ccco1)C2=O (configuration not stated) 11%, COCC(=O)N1CCN(c2ccc([N+](=O)[O-])cc2)CC1 -1.44%, CC1(C)[C@@H]2CC[C@]1(C)[C@@H](OC(=O)CSC#N)C2 -18.3% [at 2.29 µM], CCCCN1C(=O)C(NC(=O)CC(C)C)(C(F)(F)F)C2=C1CC(C)(C)CC2=O (configuration not stated) 2.04%, CC(C)CC1NC(=S)N(C2CCCCC2)C1=O (configuration not stated) -15.6%, O=C(NNC(=O)c1cc2cc3ccccc3nc2s1)c1cccc(Cl)c1 -25.7%, CCOC(=O)N/N=C1/C[C@@H](O)[C@@H](O)[C@@H]2[C@@H]3C(=O)N([C@@H](C)c4ccccc4)C(=O)[C@H]3CC[C@H]12 7.27% [at 11.4 µM], O=C(c1cc(C(F)(F)F)cc(C(F)(F)F)c1)N1CCC[C@@]2(CCN(c3ncccn3)C2)C1 -18.7%, Cc1noc(C)c1COc1ccc(C(=O)NCC2CCCO2)cc1 (configuration not stated) -17.4%, O=C(O)c1c(Br)c(Br)c(Br)c(Br)c1C1c2ccc(O)cc2Oc2cc(O)ccc21 -6.83% [at 2.29 µM], CCOc1ccccc1Nc1ccc(N)cc1S(=O)(=O)O -12.6% [at 2.29 µM]

AC50, inactive:
O=C(O)Cc1ccc(O)c(O)c1, O=C(O)C1CCCCC1C(=O)Nc1ccccc1Cl (configuration not stated)

AC50, active:
N#CC1=C(SCC(N)=O)NC2=C(C(=O)c3ccccc32)C1c1ccc(Cl)cc1 (configuration not stated) 0.631 µM, O=C(CNC(=O)c1ccco1)OCc1c(F)cccc1Cl 25.1 µM, O=C(Nc1cccc2[nH]ncc12)c1ccc(F)cc1 7.08 µM, c1csc(CNc2ncnc3ccc(-c4ccoc4)cc23)c1 3.16 µM, COc1cccc(Sc2cc(N3CCOCC3)nc(-c3ccccc3)n2)c1 2.51 µM, Cc1ccc(Oc2cc(N3CCOCC3)nc(-c3ccccc3)n2)cc1 2.51 µM, c1ccc(C[n+]2cccc(-c3cc4ccccc4[nH]3)c2)cc1 1.26 µM, O=S(=O)(N/N=C/c1ccc2c(c1)OCCO2)c1ccc(Cl)cc1 11.2 µM, CCOc1ccc(C(=O)CN2CCN(S(=O)(=O)c3ccc(F)cc3)CC2)cc1 20 µM, C(=C\c1nnc(-c2cccs2)o1)/c1ccccc1 2.51 µM, CCc1nc2c(c(SC)nn2-c2ccccc2)c(N)c1C(=O)OC 0.631 µM, OCCNCCCOc1cccc(Cl)c1Cl 0.2 µM, O=c1c(-c2ccc(F)c(F)c2)nc2cncnc2n1C1CC1 0.1 µM, NNCCc1ccccc1 3.16 µM and 1 µM, Cc1cccc(CNc2ccnc(-c3ccccc3Cl)n2)c1 1.58 µM, COc1ncc2nc(CCc3ccccc3)c(=O)n(C)c2n1 5.01 µM, CCc1nnc(NC(=O)c2c(C)nn(-c3ccccc3)c2Cl)s1 7.08 µM, CC(=O)c1cc(NC(=O)c2ccccc2)c(=O)oc1/C=C/N(C)C 12.6 µM, COc1ccc(-c2cc(C(F)(F)F)nc(SCc3cccc(C(=O)O)c3)n2)cc1 7.08 µM, COCCCNC(=O)c1c(NC(=O)c2cccs2)sc2c1CCCC2 0.251 µM, Cc1ccc(C(=O)N/N=C/c2nc3ccccc3n2C)cc1 7.08 µM, COc1ncc2nc(-c3cccs3)c(=O)n(C)c2n1 2 µM, O=S(=O)(NCCCCCCc1ccccc1)c1cccc2c(Cl)cccc12 15.8 µM, COc1ccccc1-c1cncnc1NCc1cccnc1 6.31 µM, O=c1c(-c2cc(F)cc(F)c2)nc2cnc(Oc3ccccc3)nc2n1C1CC1 2.51 µM, CCOC(=O)c1ccc(NC(=O)Nc2ccc3c4c(cccc24)C(=O)N3CC)cc1 1.58 µM, O=c1c(-c2cccs2)nc2cnc(Oc3ccccc3)nc2n1C1CC1 2.51 µM, CCCCOc1ccc(C(=O)NCc2ccco2)cc1 1.26 µM, Cc1cccc(-c2n[nH]c([N+](=O)[O-])n2)c1 14.1 µM, COC(=O)c1ccc(NC(=S)NC2CCCCC2)cc1 14.1 µM, CN(Cc1ccco1)c1nc(-c2cccnc2)nc2ccccc12 0.316 µM, c1ncc(-c2ccoc2)c(NC2CC2)n1 15.8 µM, Nc1ccccc1Oc1ncc(C(F)(F)F)cc1Cl 2.82 µM, CNC(=S)NNC(=O)COc1ccccc1C 15.8 µM, Fc1ccc2c(c1)C1C=CCC1C(c1cc3c(cc1Br)OCO3)N2 (configuration not stated) 0.891 µM, CCCCCCCCC(=O)N/N=C/c1cccc(Br)c1 0.891 µM, Cc1ccccc1Cn1nc(C)c(NC(=O)c2sc3ccccc3c2Cl)c1C 2.24 µM, COc1ccccc1CNc1ccnc(-c2ccc(C(=O)N(C)C)cc2)n1 12.6 µM, C=CCn1c(SCC(=O)N2CCc3ccccc3C2)nc2ccccc2c1=O 8.91 µM, COc1ccc(C(=S)Nc2ccccc2)cc1 0.631 µM, CC(Oc1ccc(Cl)cc1Cl)C(=O)/C=C/N(C)C (configuration not stated) 7.08 µM, COn1c(SCc2cccc(Cl)c2)nc2ccccc2c1=O 1.26 µM, Cc1ccc(-c2csc(C(C#N)=C3CCCC3)n2)cc1 3.55 µM, Cc1sc2nc(C3CC3)nc(SCC(=O)N3CC(=O)Nc4ccccc43)c2c1C 6.31 µM, O=C(NCCc1ccc(Cl)cc1)Nc1cccc(Cl)c1 4.47 µM, CSC1=C(C#N)C(c2ccccc2Cl)C2=C(N1)c1ccccc1C2=O (configuration not stated) 0.708 µM, COc1cccc(-c2ccc3ncnc(NCc4cccnc4)c3c2)c1 0.251 µM, CS/C(N)=N/N=C/c1ccc([N+](=O)[O-])cc1 14.1 µM, Cc1cccc2c1OCC/C2=N\NC(=O)COc1ccccc1 2.51 µM

AC50, inactive and 20 µM (active):
CN1C(C(=O)Nc2ccccn2)=C(O)c2ccccc2S1(=O)=O
